Results filed as inconclusive are left out. Calls of active or inactive are those of the source. Rule for the calls, unless noted: active = hit-call score of the fitted dose curve at least 0.9, where 1 is the maximum; inactive = score below 0.9.
Key:
[1] = target: Oxysterols receptor LXR-alpha (Homo sapiens) (UniProt Q13133); assay: ATG_LXRa_TRANS: Attagene TRANS-FACTORIAL HepG2 Assay for human Liver X Receptor alpha (LXRa) (AID 2282980; active = hit-call score of the fitted dose curve at least 0.9, where 1 is the maximum); details: HepG2 Attagene TRANS reporter, LXRa transactivation
Sequence of Oxysterols receptor LXR-alpha (Homo sapiens) (Q13133 whole entry, looked up, the tested form may be a part): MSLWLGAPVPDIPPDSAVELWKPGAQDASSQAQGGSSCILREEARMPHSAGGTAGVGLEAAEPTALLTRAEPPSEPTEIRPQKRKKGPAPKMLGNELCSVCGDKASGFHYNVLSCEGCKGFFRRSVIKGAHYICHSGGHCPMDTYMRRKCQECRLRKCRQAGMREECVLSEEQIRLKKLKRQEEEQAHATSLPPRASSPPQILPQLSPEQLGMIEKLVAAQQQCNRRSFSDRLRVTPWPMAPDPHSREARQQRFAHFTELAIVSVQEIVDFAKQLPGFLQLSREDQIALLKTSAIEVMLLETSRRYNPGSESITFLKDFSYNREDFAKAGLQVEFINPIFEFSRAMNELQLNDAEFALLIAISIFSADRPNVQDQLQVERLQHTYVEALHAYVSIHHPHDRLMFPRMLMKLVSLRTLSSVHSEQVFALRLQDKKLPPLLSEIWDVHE
In short: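 Chemical-induced reporter mRNA measured by RT-PCR with fluorescent labelling and capillary electrophoresis after 24 h dosing of transiently transfected HepG2 cells expressing exogenous NR-Gal4 chimeras; increases scored against DMSO baseline.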

[2] = target: Hepatocyte nuclear factor 4-alpha (Homo sapiens) (UniProt P41235); assay: ATG_HNF4a_TRANS: Attagene TRANS-FACTORIAL HepG2 Assay for human Hepatocyte Nuclear Factor 4 alpha (HNF4a) (AID 2282982; active = hit-call score of the fitted dose curve at least 0.9, where 1 is the maximum); details: HepG2 HNF4a transactivation reporter, mRNA readout
Sequence of Hepatocyte nuclear factor 4-alpha (Homo sapiens) (P41235 whole entry, looked up, the tested form may be a part): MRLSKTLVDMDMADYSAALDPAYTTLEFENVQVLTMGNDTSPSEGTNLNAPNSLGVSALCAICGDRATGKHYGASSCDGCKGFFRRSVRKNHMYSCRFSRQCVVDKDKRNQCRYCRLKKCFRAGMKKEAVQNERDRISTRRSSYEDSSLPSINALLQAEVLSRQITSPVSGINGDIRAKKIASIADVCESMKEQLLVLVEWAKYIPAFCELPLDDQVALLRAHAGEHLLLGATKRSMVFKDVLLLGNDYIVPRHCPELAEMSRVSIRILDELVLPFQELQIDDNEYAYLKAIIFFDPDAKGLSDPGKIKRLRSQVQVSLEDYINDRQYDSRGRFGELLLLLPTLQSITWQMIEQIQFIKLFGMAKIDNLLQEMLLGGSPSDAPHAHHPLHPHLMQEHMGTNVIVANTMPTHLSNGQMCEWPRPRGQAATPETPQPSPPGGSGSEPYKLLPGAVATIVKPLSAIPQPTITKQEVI
In short: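 Cells used were human HepG2, transiently carrying GAL4-UAS reporter units read out against exogenous NR-GAL4 chimeras. Reporter transcript levels after 24 h dosing were quantified by fluorescent RT-PCR and capillary electrophoresis.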

[3] = ATG_M_06_TRANS: Attagene TRANS-FACTORIAL HepG2 Assay for M06 Transcription Factor (Internal Marker) (AID 2282983; active = hit-call score of the fitted dose curve at least 0.9, where 1 is the maximum); details: HepG2 Attagene TRANS M06 internal marker reporter
In short: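 Cells: HepG2, transient multi-reporter transfection. Exposure: 24 h. Detection: RT-PCR, 6-FAM labelling, HpaI digestion (2 h, 37 °C), capillary electrophoresis. Baseline: DMSO.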

[4] = ATG_M_32_TRANS: Attagene TRANS-FACTORIAL HepG2 Assay for M32 Transcription Factor (Internal Marker) (AID 2282984; active = hit-call score of the fitted dose curve at least 0.9, where 1 is the maximum); details: HepG2 Attagene TRANS M32 internal marker reporter
In short: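 Human hepatoma HepG2, transient MRTU transfection, 24 h treatment. RNA → RT-PCR → fluorescent primer extension → HpaI digest (2 h, 37 C) → CE. Positive-direction fit vs DMSO.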

[5] = target: Nuclear receptor subfamily 4 group A member 2 (Homo sapiens) (UniProt P43354); assay: ATG_NURR1_TRANS: Attagene TRANS-FACTORIAL HepG2 Assay for human Nuclear Receptor Related Protein 1 (NURR1) (AID 2282985; active = hit-call score of the fitted dose curve at least 0.9, where 1 is the maximum); details: HepG2 Attagene TRANS reporter, mRNA readout
Sequence of Nuclear receptor subfamily 4 group A member 2 (Homo sapiens) (P43354 whole entry, looked up): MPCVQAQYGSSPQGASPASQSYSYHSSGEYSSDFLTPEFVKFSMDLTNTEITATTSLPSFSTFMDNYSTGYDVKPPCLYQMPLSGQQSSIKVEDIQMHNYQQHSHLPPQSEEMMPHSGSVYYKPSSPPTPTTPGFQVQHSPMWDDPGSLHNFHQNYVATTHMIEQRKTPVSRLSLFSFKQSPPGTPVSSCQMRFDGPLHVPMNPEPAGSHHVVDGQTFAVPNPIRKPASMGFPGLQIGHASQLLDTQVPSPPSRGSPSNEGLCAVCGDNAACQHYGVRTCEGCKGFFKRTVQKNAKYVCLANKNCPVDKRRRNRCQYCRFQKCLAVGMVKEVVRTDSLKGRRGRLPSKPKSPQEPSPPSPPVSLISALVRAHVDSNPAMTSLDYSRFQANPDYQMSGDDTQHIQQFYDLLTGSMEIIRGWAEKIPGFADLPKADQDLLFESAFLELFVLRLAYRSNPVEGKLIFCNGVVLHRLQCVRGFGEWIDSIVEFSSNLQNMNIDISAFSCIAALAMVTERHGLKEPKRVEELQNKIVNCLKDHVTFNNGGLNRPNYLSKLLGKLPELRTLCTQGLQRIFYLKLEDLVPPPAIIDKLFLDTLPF
In short: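 After 24 h chemical dosing, total RNA from transiently transfected HepG2 cells was reverse-transcribed and reporter cDNA PCR-amplified, FAM-labelled and analysed by capillary electrophoresis. Activity fitted in positive direction, DMSO as negative control.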

[6] = target: Transcriptional activator Myb (Homo sapiens) (UniProt P10242); assay: ATG_Myb_CIS: Attagene CIS-FACTORIAL HepG2 Assay for human Myeloblastosis (Myb) Proto-Oncogene Transcription Factor (AID 2282986); details: HepG2 Attagene CIS-FACTORIAL Myb reporter transcription; actives raise or lower the signal
Sequence of Transcriptional activator Myb (Homo sapiens) (P10242 whole entry, looked up): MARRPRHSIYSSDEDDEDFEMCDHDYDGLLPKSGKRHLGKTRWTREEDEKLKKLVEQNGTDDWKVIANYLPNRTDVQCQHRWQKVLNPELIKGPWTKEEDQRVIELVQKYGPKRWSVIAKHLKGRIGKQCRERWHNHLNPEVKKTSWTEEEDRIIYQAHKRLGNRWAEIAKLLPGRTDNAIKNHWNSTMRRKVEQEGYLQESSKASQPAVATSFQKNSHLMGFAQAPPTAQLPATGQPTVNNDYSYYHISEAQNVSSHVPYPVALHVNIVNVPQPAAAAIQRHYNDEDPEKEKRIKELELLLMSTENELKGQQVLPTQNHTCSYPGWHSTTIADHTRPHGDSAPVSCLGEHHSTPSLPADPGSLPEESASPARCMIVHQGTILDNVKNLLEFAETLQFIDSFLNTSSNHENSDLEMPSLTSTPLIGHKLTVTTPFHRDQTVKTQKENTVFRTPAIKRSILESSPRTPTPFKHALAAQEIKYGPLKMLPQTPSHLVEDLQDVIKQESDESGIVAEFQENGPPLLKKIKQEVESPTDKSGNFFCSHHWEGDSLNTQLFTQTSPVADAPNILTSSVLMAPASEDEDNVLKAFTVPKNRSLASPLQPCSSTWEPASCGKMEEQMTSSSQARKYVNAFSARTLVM
In short: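 Transiently transfected HepG2 cells, treated 24 h. Reporter mRNA quantified by RT-PCR/capillary electrophoresis; bidirectional fit relative to DMSO.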

[7] = target: Nuclear respiratory factor 1 (Homo sapiens) (UniProt Q16656); assay: ATG_NRF1_CIS: Attagene CIS-FACTORIAL HepG2 Assay for human Nuclear Respiratory Factor 1 (NRF1) Orphan Gene (AID 2282987); details: HepG2 NRF1 cis-element reporter, Attagene multiplex; actives raise or lower the signal
Sequence of Nuclear respiratory factor 1 (Homo sapiens) (Q16656 whole entry, looked up, the tested form may be a part): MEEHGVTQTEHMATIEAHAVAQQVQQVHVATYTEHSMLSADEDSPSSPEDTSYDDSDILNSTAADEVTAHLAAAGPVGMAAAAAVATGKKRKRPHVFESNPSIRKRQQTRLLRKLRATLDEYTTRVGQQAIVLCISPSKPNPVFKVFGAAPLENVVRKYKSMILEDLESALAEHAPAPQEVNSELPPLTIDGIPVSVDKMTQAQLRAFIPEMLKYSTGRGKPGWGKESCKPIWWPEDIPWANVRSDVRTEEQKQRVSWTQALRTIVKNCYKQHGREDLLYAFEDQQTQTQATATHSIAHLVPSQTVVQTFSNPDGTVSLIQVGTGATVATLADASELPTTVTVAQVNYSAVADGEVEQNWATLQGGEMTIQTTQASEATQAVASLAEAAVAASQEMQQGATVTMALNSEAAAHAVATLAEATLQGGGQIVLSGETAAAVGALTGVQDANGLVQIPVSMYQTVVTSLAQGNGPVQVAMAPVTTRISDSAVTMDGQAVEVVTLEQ
In short: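 Cells (HepG2, transient MRTU transfection) are exposed to compound for 24 h, then RNA isolated and reporter mRNA amplified and fluorescently labelled. Fragments are separated by capillary electrophoresis; signal change is fitted bidirectionally relative to DMSO.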

[8] = ATG_NFI_CIS: Attagene CIS-FACTORIAL HepG2 Assay for human Nuclear Factor I (NFI) (AID 2282989); details: HepG2 cis-regulatory reporter, NFI response element transcription; actives raise or lower the signal
In short: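 Read-out: reporter mRNA via RT-PCR plus capillary electrophoresis with fluorescence detection. Transiently transfected HepG2 (endogenous TF activity on cis promoters), 24 h compound exposure; gain or loss of signal fitted against DMSO.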

[9] = target: Myc proto-oncogene protein (Homo sapiens) (UniProt P01106); assay: ATG_Myc_CIS: Attagene CIS-FACTORIAL HepG2 Assay for human Myelocytomatosis (Myc) Proto-Oncogene Transcription Factor (AID 2282990); details: HepG2, Attagene cis-reporter transcription factor activity; actives raise or lower the signal
Sequence of Myc proto-oncogene protein (Homo sapiens) (P01106 whole entry, looked up): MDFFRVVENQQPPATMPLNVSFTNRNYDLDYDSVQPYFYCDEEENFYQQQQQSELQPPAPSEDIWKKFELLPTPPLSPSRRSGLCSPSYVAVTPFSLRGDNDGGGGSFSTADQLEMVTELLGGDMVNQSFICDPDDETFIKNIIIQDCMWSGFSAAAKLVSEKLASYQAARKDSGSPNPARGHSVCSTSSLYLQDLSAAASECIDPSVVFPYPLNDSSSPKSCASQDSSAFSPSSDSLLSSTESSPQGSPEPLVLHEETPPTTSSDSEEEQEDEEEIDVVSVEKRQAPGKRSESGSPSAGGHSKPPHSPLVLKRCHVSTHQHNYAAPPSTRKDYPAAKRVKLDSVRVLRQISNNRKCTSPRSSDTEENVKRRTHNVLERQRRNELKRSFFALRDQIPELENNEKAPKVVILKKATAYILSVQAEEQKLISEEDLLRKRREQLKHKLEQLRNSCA
In short: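 DMSO-normalised, bidirectionally fitted reporter mRNA signal. HepG2 cells transfected with cis reporter constructs, treated 24 h; transcripts detected by RT-PCR, 6-FAM primer extension and CE.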

[10] = ATG_NF_kB_CIS: Attagene CIS-FACTORIAL HepG2 Assay for human Nuclear Factor Kappa B (NF-kB) (AID 2282991); details: HepG2 Attagene cis-factorial NF-kB reporter mRNA; actives raise or lower the signal
In short: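 Measures mRNA induction of an NF-kB-responsive cis-element reporter in HepG2 cells transfected with multiple reporter units, sampled 24 h post-dosing; quantified by fluorescence after RT-PCR and capillary electrophoresis, fitted for activation or inhibition against DMSO.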

[11] = ATG_NRF2_ARE_CIS: Attagene CIS-FACTORIAL HepG2 Assay for human Nuclear Factor Erythroid 2 Related Factor 2 (NFR2) response to Antioxidant Response Elements (ARE) (AID 2282992); details: HepG2 Attagene ARE/NRF2 reporter, transcription factor activity; actives raise or lower the signal;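 for AC50: reporter mRNA level measured by RT-PCR and capillary electrophoresis fluorescence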
In short: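 Transient MRTU transfection of HepG2; 24 h compound exposure; TriZol RNA, RT with oligo(dT), PCR, 6-FAM primer extension, HpaI cut, CE. Bidirectional fit vs DMSO.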

[12] = ATG_Oct_MLP_CIS: Attagene CIS-FACTORIAL HepG2 Assay for human Octamer-Binding Transcription Factor (Oct) (AID 2282993); details: HepG2 Attagene cis-factorial Oct reporter, mRNA; actives raise or lower the signal
In short: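 Read-out: reporter mRNA via RT-PCR plus capillary electrophoresis of 6-FAM-labelled fragments. Transiently transfected HepG2, 24 h exposure, endogenous TF activity on cis elements. Gain or loss of signal fitted relative to DMSO.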

[13] = target: Cellular tumor antigen p53 (Homo sapiens) (UniProt P04637); assay: ATG_p53_CIS: Attagene CIS-FACTORIAL HepG2 Assay for human p53 Transcription Factor (AID 2282994); details: HepG2 p53 cis-element reporter, Attagene mRNA; actives raise or lower the signal
Sequence of Cellular tumor antigen p53 (Homo sapiens) (P04637 whole entry, looked up): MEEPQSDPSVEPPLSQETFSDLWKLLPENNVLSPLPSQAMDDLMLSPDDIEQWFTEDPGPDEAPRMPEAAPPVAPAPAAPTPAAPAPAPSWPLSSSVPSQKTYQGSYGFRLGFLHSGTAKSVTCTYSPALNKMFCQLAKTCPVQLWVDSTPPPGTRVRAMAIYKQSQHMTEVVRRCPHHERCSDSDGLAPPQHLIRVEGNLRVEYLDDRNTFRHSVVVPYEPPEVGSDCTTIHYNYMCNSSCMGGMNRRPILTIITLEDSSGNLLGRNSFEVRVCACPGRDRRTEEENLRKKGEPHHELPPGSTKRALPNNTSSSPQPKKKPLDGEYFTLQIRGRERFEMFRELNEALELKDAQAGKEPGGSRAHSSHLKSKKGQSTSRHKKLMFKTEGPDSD
In short: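 HepG2, transient MRTU transfection (cis promoter elements, endogenous TFs); 24 h dosing; RNA isolation, RT-PCR, 6-FAM primer extension, HpaI digest, CE fluorescence; bidirectional fit vs DMSO.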

[14] = target: Oxysterols receptor LXR-beta (Homo sapiens) (UniProt P55055); assay: ATG_LXRb_TRANS: Attagene TRANS-FACTORIAL HepG2 Assay for human Liver X Receptor beta (LXRb) (AID 2282981; active = hit-call score of the fitted dose curve at least 0.9, where 1 is the maximum); details: HepG2 Attagene TRANS GAL4-LXRb reporter, mRNA
Sequence of Oxysterols receptor LXR-beta (Homo sapiens) (P55055 whole entry, looked up, the tested form may be a part): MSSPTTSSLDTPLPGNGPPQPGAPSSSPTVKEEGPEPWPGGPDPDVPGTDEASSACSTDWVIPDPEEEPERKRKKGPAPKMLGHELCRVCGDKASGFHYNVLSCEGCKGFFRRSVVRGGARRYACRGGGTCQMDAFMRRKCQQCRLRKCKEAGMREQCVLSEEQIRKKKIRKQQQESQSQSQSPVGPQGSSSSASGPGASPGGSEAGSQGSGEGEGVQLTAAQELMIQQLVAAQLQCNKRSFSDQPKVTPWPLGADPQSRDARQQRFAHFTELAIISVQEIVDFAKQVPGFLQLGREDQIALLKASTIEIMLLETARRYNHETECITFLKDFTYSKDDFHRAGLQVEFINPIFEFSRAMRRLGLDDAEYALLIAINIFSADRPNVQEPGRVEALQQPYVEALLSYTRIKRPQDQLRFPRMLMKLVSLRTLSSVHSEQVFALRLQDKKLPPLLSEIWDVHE
In short: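 In this TRANS format, exogenous chimeric NR-Gal4 protein activity, not endogenous factors, drives reporter expression in transfected human HepG2 cells. Exposure lasted 24 h; reporter mRNA was read by fluorescent capillary electrophoresis.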

Measured: AC50

COc1cc(C)ccc1C(C)C
not listed: [14]
inactive: all other assays above

CCCCCCCCCCCCCCCC[n+]1ccccc1
active: [7] 14.7 µM | [9] 20 µM | [13] 20.4 µM
not listed: [2] | [5] | [10]
inactive: all other assays above

CN(C)c1ccc(C(=N)c2ccc(N(C)C)cc2)cc1
active: [4] 106 µM | [12] 0.143 µM | [13] 29.4 µM
not listed: [3] | [8]
inactive: all other assays above

CC1=CC[C@H](C(C)C)C=C1
inactive: [1] | [14] | [4] | [5] | [6] | [7] | [8] | [12]

C1=Cc2ccccc2C1
active: [11] 19.8 µM
not listed: [4] | [5] | [7] | [9] | [10]
inactive: all other assays above

CC=CC(F)(F)C(F)(F)C(F)(F)F
not listed: [13]
inactive: all other assays above

— PubChem BioAssay (EPA / NIEHS)
